Data reported in PubChem BioAssay (Tox21).
“And” between values parts separate entries of the source, which are not always exact repeats. Equal values may be shown once. Inconclusive results are not listed. Entries that show only a call come without a potency. The source holds several records for some structures; these can differ, active in one and inactive in another. The source made the active and inactive calls. Calls follow the shape of the dose curve; as a rule, active = well fitted inhibition curve with a large enough effect in the repeat runs; inconclusive = weak or mixed curves; inactive = flat fitted curve, though single readings scatter.

test: qHTS assay to identify small molecule HDAC inhibitors (AID 1259364); settings: HCT-116 HDAC-Glo I/II luminescence, 2 h; series mostly up to 92.4 µM; also: nearly all actives have a fitted effect of over 45% in size
From the text: U.S. Tox21 Program National Center for Advancing Translational Sciences [NCATS] NIH Chemical Genomics Center [NCGC] U.S. Environmental Protection Agency [EPA] National Institutes of Environmental Health Sciences [NIEHS] National Toxicology Program [NTP] U.S. Food and Drug Administration [FDA] Tox21 Assay Overview: Histone deacetylases (HDACs) are a group of epigenetic enzymes that regulate gene expression by histone deacetylation. HDACs are capable of introducing epigenetic modifications and such aberrations contribute to the onset and progression of several human diseases, thus making HDACs a popular therapeutic target. For identifying endogenous class I/II HDAC inhibitors a homogenous, luminogenic HDAC I/II cell based assay was used to measure the relative activity of class I and II HDACs from cells. Wild type HCT-116 cells were used to screen Tox21 libraries for identifying class I/II HDAC inhibitors.
Tox21 Assay Protocol Summary: HCT-116 cells were dispensed at 1,500 per well in 5uL of culture medium into white solid bottom 1536-well plates (Greiner Bio-One, Monroe, NC) using a Multidrop Combi (Thermo Scientific, Waltham, MA) dispenser. The assay plates were incubated at 37 C and 5% CO2 for an overnight, and then 23nL of compounds dissolved in DMSO and positive control were transferred using a Pintool station (Wako, San Diego, CA). The assay plates were incubated at 37C and 5% CO2 for 2hr. After compound treatment, 4uL of HDAC-Glo reagent (Promega Corporation, Madison, WI) was added to each well of the assay plates using Flying Reagent Dispenser (FRD, Aurora Discovery, San Diego, CA) and incubated the assay plates at room temperature for 30min. The luminescence signal was quantified using a ViewLux plate reader (Perkin Elmer, Shelton, CT).
Potency is read from the fitted curve at half-maximal effect.

Question: For `C/C=C/c1ccc2c(c1)OCO2`, which Potency is on record?
Answer: Its Potency is “inactive”.

Question: With `ClC(Cl)c1ccccc1` as the compound, how does the Potency read?
Answer: The Potency was “inactive”.

Question: For `Oc1c(Br)cc(Br)cc1Br`, which Potency is on record?
Answer: Its Potency is “inactive”.

Question: Which Potency does the source give for `Sc1ccccc1` here?
Answer: The Potency was “inactive”.

Question: With `Cc1ccc(N=C=O)cc1N=C=O` as the compound, how does the Potency read?
Answer: The Potency was “inactive”.

Question: With `CCCCC(CC)C(=O)Cl` (stereo not given) as the compound, how does the Potency read?
Answer: The Potency was “inactive”.

Question: With `O=[N+]([O-])c1ccc(Cl)cc1` as the compound, how does the Potency read?
Answer: Its Potency is “inactive”.

Question: For `COC(C)(C)CCCC(C)C/C=C/C(C)=C/C(=O)OC(C)C` (stereo not given), which Potency is on record?
Answer: The Potency was “inactive”.

Question: Which Potency does the source give for `Nc1ccc([As](=O)(O)O)cc1` here?
Answer: Its Potency is “inactive”.

Question: With `CCOP(=S)(OCC)Oc1ccc([N+](=O)[O-])cc1` as the compound, how does the Potency read?
Answer: Its Potency is “inactive”.

Question: Which Potency does the source give for `OC[C@@H](O)[C@H]1O[C@@H]2O[C@H](C(Cl)(Cl)Cl)O[C@@H]2[C@H]1O` here?
Answer: Its Potency is “inactive”.

Question: For `Cl[C@H]1OCCO[C@@H]1Cl`, which Potency is on record?
Answer: Its Potency is “inactive”.

Question: Which Potency does the source give for `CN(C)NC(=O)CCC(=O)O` here?
Answer: Its Potency is “inactive”.

Question: With `NNc1ccccc1` as the compound, how does the Potency read?
Answer: The Potency was “inactive”.

Question: Which Potency does the source give for `CCCCCCCCCCCCCCCCCC(=O)O` here?
Answer: Its Potency is “inactive”.

Question: Which Potency does the source give for `CN(C)C(=O)Nc1cccc(C(F)(F)F)c1` here?
Answer: The Potency was “inactive”.

Question: With `CNc1cnn(-c2cccc(C(F)(F)F)c2)c(=O)c1Cl` as the compound, how does the Potency read?
Answer: The Potency was “inactive and 30.6 µM (active)”.

Question: Which Potency does the source give for `Cc1cccc(N)c1C` here?
Answer: Its Potency is “inactive”.

Question: For `CCCOC(=O)c1ccccc1C(=O)OCCC`, which Potency is on record?
Answer: Its Potency is “inactive”.

Question: For `Clc1cnc(Oc2ccc(Oc3ncc(Cl)cc3Cl)cc2)c(Cl)c1`, which Potency is on record?
Answer: The Potency was “inactive”.

Question: For `O=C(O)Cc1ccccc1`, which Potency is on record?
Answer: The Potency was “inactive”.

Question: Which Potency does the source give for `CN1C(=O)CCS(=O)(=O)C1c1ccc(Cl)cc1` (stereo not given) here?
Answer: The Potency was “inactive”.

Question: With `COP(=S)(OC)SCN1C(=O)c2ccccc2C1=O` as the compound, how does the Potency read?
Answer: Its Potency is “inactive”.

Question: For `C[C@H]1C(=O)O[C@@H]2CCN3CC=C(COC(=O)[C@](C)(O)[C@]1(C)O)[C@H]23`, which Potency is on record?
Answer: The Potency was “inactive”.

Question: For `CN(C)CCC#N`, which Potency is on record?
Answer: Its Potency is “inactive”.

Question: For `OCC(O)CCl` (stereo not given), which Potency is on record?
Answer: Its Potency is “inactive”.

Question: For `CCNc1nc(Cl)nc(NC(C)C)n1`, which Potency is on record?
Answer: The Potency was “inactive”.

Question: Which Potency does the source give for `OCCCCO` here?
Answer: Its Potency is “inactive”.

Question: Which Potency does the source give for `O=S(=O)(O)OOS(=O)(=O)O` here?
Answer: Its Potency is “inactive”.

Question: Which Potency does the source give for `O=C(O)C1C(C(=O)O)C2(Cl)C(Cl)=C(Cl)C1(Cl)C2(Cl)Cl` (stereo not given) here?
Answer: The Potency was “inactive”.

Question: For `O=C(O)C(Br)Br`, which Potency is on record?
Answer: Its Potency is “inactive”.

Question: Which Potency does the source give for `O=C/C=C/c1ccccc1` here?
Answer: Its Potency is “inactive”.

Question: With `OCc1ccco1` as the compound, how does the Potency read?
Answer: Its Potency is “inactive”.

Question: For `CC(C)c1cccc(C(C)C)c1O`, which Potency is on record?
Answer: The Potency was “inactive”.

Question: Which Potency does the source give for `COc1cc(-c2ccc(N)c(OC)c2)ccc1N` here?
Answer: The Potency was “inactive and 27.3 µM (active)”.

Question: Which Potency does the source give for `CC(=O)/C=C/c1ccccc1` here?
Answer: The Potency was “inactive”.

Question: With `Nc1ncc([N+](=O)[O-])s1` as the compound, how does the Potency read?
Answer: Its Potency is “inactive”.

Question: With `CCOc1ccc(N)cc1` as the compound, how does the Potency read?
Answer: The Potency was “inactive”.

Question: With `CSc1nnc(C(C)(C)C)c(=O)n1N` as the compound, how does the Potency read?
Answer: Its Potency is “inactive”.

Question: Which Potency does the source give for `Nc1cccc(Cl)c1` here?
Answer: Its Potency is “inactive”.
